Compound activity deposited in PubChem by several laboratories.
SMARCA2 activ: activators of SMARCA2 function | MG213 cells, MMTV-luciferase reporter, dexamethasone, overnight | activation, % at 9.1 µM | 370,000 tested, 1% active | AID 652017; in the data active means activation above about 7.8%;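 further: 0% = vehicle wells and 100% = reference activator wells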
ALR inh: blocks human ALR sulfhydryl oxidase activity; purified ALR, DTT oxidation, H2O2 HRP-luminol luminescence; inhibition, % (concentration not given with the values); 290,000 tested, 3.8% active; AID 485317;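 active means mean replicate inhibition above about 79%, with every replicate also reaching it, limit read from the data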
Target sequence (P55789 whole entry, looked up): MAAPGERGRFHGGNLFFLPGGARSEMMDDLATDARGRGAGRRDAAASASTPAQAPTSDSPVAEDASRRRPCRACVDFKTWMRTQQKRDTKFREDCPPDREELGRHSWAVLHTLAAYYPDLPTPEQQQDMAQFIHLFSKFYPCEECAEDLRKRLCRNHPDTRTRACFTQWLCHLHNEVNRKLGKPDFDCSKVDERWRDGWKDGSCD
Granule exo inh: lytic granule exocytosis inhibition | 360,000 tested, 0.66% active | TALL-104 LAMP-1 surface exposure, flow cytometry; cells stimulated with thapsigargin and PMA | AID 651702 | inhibition, % at 10 µM;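 active means inhibition above about 55%, limit read from the data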
JMJD2C inh: blocks human GASC-1 demethylase activity | Q9H3R0 | GST-JMJD2C(1-420) H3K9me3 demethylation, DELFIA europium | inhibition, % at 2.35 µM | 330,000 tested, 0.069% active;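 active means more than half of a compound's replicate wells show inhibition beyond 50%, single wells judged on their own value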;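 further: signal counts dimethyl H3K9 product captured on neutravidin plate; 0% = median of DMSO wells and 100% = 0.3 times that DMSO median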
M18AAP inhibitor: PfM18AAP enzyme inhibition; recombinant PfM18AAP, H-Glu-NHMec fluorogenic cleavage; 290,000 tested, 1.2% active; inhibition, % at 7.35 µM;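 active means inhibition above the campaign mean inhibition over all tested compounds plus 3 SD, cut at about 28% in these data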;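 further: 0% = plate median of test compound wells and 100% = 2 mM ZnCl2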
beta cell repl: inducers of beta-cell replication in MIN6 cells | MIN6 cells proliferation, ATPlite luminescence, 48 h; cells starved in 0.2% serum; 100% = growth in 10% serum | proliferation, % at 10 µM | 330,000 tested, 0.29% active | AID 2380;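 active means compounds whose signal lies at least 3.5 SD above the mean of all wells on their plate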;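 further: 0% = DMSO-treated cells in low-serum medium and 100% = 10% serum control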
An asterisk follows results filed as active. The list is not random: actives were taken first. Their share in the collection is about 5.4%.

Results for C[C@@H]1CN([C@@H](C)CO)C(=O)CCCn2cc(nn2)CO[C@H]1CN(C)C(=O)C1CC1 ?
SMARCA2 activ: -4

How did N#Cc1cc(N)c(Nc2ccccc2)cc1C#N do in these assays?
SMARCA2 activ: -1; ALR inh: 61; Granule exo inh: -6; JMJD2C inh: 6; M18AAP inhibitor: -3; beta cell repl: -4

How did CC(C)N1CCC1(C)C(=O)Nc1nccc2cccnc12 (configuration not stated) do in these assays?
SMARCA2 activ: -1; Granule exo inh: 8

How did COc1ccc(NC2CCCN(C(=O)c3ccc4nccnc4c3)C2)cc1OC (configuration not stated) do in these assays?
SMARCA2 activ: 0; ALR inh: 96*; Granule exo inh: -17; JMJD2C inh: -4; M18AAP inhibitor: 7; beta cell repl: -2

Results for CC(C)=CCN1CCN(Cc2cn[nH]c2C2CCCCC2)CC1CCO (configuration not stated) ?
SMARCA2 activ: 6; ALR inh: 6; JMJD2C inh: 53*; M18AAP inhibitor: -10; beta cell repl: -3

What do the screens show for `CCCCc1nnc(NC(=O)CSc2nc(=O)cc(N)n2-c2ccccc2)s1`?
SMARCA2 activ: 0; ALR inh: -63; Granule exo inh: -1; JMJD2C inh: -2; M18AAP inhibitor: -8; beta cell repl: 1

How did COC(=O)C1=C(C)N(Cc2ccccc2C(F)(F)F)C(=NCc2ccc3c(c2)OCO3)NC1CCc1ccccc1 (configuration not stated) do in these assays?
SMARCA2 activ: -5

How did COc1ccc(C(=O)n2cc(C(=O)c3cc(C)ccc3O)cn2)cc1OC do in these assays?
SMARCA2 activ: 0; ALR inh: 30; Granule exo inh: -3; JMJD2C inh: -6; M18AAP inhibitor: 14; beta cell repl: -4

What do the screens show for `CCCS(=O)(=O)N1CCCC(C(=O)NCCCN(CC)c2cccc(C)c2)C1` (configuration not stated)?
SMARCA2 activ: 0; ALR inh: 99*; Granule exo inh: -2; JMJD2C inh: 3; M18AAP inhibitor: -3; beta cell repl: 4

What do the screens show for `CC(CCc1ccccc1)NC(=O)CN1CCN(Cc2ccccc2)C1=O` (configuration not stated)?
SMARCA2 activ: -2; ALR inh: -4; Granule exo inh: 1; JMJD2C inh: 2; M18AAP inhibitor: 3; beta cell repl: 2

What do the screens show for `Nc1cccc(CCc2ccncc2)c1`?
SMARCA2 activ: -1; ALR inh: 90*; Granule exo inh: -4; JMJD2C inh: 1; M18AAP inhibitor: -3; beta cell repl: -3

Results for COc1cc(CNc2ncnc3c2[nH]c2ccc(C)cc23)cc(OC)c1 ?
SMARCA2 activ: -3; ALR inh: 48; Granule exo inh: 56*; JMJD2C inh: 29; M18AAP inhibitor: -1; beta cell repl: -3

Results for CC(=O)C1=C(O)C(=O)N(c2ccc(Br)cn2)C1c1ccc(F)cc1 (configuration not stated) ?
SMARCA2 activ: 2; ALR inh: 5; Granule exo inh: -2; JMJD2C inh: -5; M18AAP inhibitor: 1; beta cell repl: -1

Results for O=C(CSc1nc2ccccc2nc1N1CCCC1)N1CCN(c2cccc(C(F)(F)F)c2)CC1 ?
SMARCA2 activ: 5

Results for CCNC(=O)N1CCN(c2ccc(N3CCN(Cc4ccccc4)[C@@H](C)C3)c(C)c2)[C@@H](C)C1 ?
SMARCA2 activ: -6

How did COc1cccc(C2CNC3(CCCC(C)C3)c3[nH]c4ccccc4c32)c1OC (configuration not stated) do in these assays?
SMARCA2 activ: 0; ALR inh: 56; Granule exo inh: 5; JMJD2C inh: 6; M18AAP inhibitor: 1; beta cell repl: -6

How did Cc1cccc(Cl)c1NC(=O)NCCCN1CCCCC1C (configuration not stated) do in these assays?
SMARCA2 activ: -2; Granule exo inh: -5

How did CCN(c1ccc(NC(=O)COC(=O)c2ccc3ccccc3n2)cc1)C(C)C do in these assays?
SMARCA2 activ: -2; ALR inh: 96*; Granule exo inh: -1; JMJD2C inh: 37; M18AAP inhibitor: 6; beta cell repl: 2

How did CCCc1sc(N)nc1-c1ccc(C)cc1 do in these assays?
SMARCA2 activ: -3; ALR inh: 78*; Granule exo inh: -1; JMJD2C inh: -40; M18AAP inhibitor: 5; beta cell repl: -4

Results for CN1CCN(c2nc(N3CCN(c4ccccc4)CC3)ncc2F)CC1 ?
SMARCA2 activ: 3; ALR inh: 99*; Granule exo inh: -3; JMJD2C inh: -18; M18AAP inhibitor: -3; beta cell repl: -3

How did C[C@H](NC(=O)OC(C)(C)C)c1nnc(SCC(=O)Nc2cccc(Cl)c2)o1 do in these assays?
SMARCA2 activ: -5; ALR inh: 96*; Granule exo inh: -2; JMJD2C inh: 2; M18AAP inhibitor: 2; beta cell repl: 0
